This is a sample that favours compounds with a hit; in the whole collection about 19% have one here.
HT1080NT lethal = kills 2HG-producing HT-1080-NT fibrosarcoma cells; HT-1080-NT fibrosarcoma viability, CellTiter-Glo ATP luminescence, 48 h; Potency, µM (highest dose often 46.1 µM), actives largely listed as cytotoxic; 360,000 tested, 1.6% active; AID 686970;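 further: NT is the 2HG producing partner of a matched IDH1 knockdown line; nearly all actives have a fitted effect of over 55% in size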
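Read-out is CellTiter-Glo luminescence after 10 minutes at room temperature, following 48 hours' compound treatment of HT-1080-NT cells (750 cells/well, RPMI, 5% FBS, 37 degrees C).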
DT40 TDP1 CPT = growth inhibition of DT40 Tdp1-/-;hTDP1 cells with camptothecin (screen for TDP1 inhibitors); chicken DT40 Tdp1-/-;hTDP1 cells + 20 nM CPT, ATP luminescence, 48 h; Potency, µM (doses to about 46.2 µM), most hits filed as inhibitors; 420,000 tested, 12% active; AID 686979; further: nearly all actives have a fitted effect of over 55% in size
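Chicken DT40 Tdp1-/- cells stably complemented with human TDP1 were seeded at 400 cells/well in medium containing 20 nM camptothecin, exposed to pin-transferred compounds, and grown at 37 °C for at least 48 hr. Viability was read as ATP luminescence.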
DT40 TDP1 no CPT = qHTS for Inhibitors of human tyrosyl-DNA phosphodiesterase 1 (TDP1): qHTS in cells in absence of CPT. DT40 Tdp1-/- hTDP1 cells, no CPT, ATP luminescence, 48 h. Potency, µM (highest dose often 46.2 µM), usual class: inhibitors. 420,000 tested, 15% active; further: nearly all actives have a fitted effect of over 55% in size
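No-CPT arm: Tdp1-/-;hTDP1 DT40 cells (400/well) plus compounds, incubated ≥48 hr at 37 °C. Readout CellTiter-Glo luminescence.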
IL-1B inflam inh = inflammasome signaling inhibition, IL-1 beta readout; THP-1 LPS/ATP IL-1B secretion, AlphaLISA, 16 h; stronger effect = lower value; activity change, % at 57.5 µM; 360,000 tested, 4.7% active; AID 743279; in the data active means activity change below about -50%; inconclusive means mostly about -30% to -49%
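Secreted IL-1B measured by AlphaLISA bead assay after 16 h compound exposure of THP-1 cells; compounds (final up to 57.5 uM) added 1 h before LPS (250 ng/mL) and ATP (1.25 mM) stimulation; lower signal means less secretion.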
HT1080 IDH1KD tx = kills HT-1080 cells with IDH1 knockdown. HT-1080 IDH1 knockdown viability, ATP luminescence, 48 h. Potency, µM (highest dose often 46.1 µM), usual class: cytotoxic. 360,000 tested, 2% active
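After a 2 h attachment period, IDH1KD HT-1080 cells took pin-transferred compound for 48 h at 37 °C; ATP-based luminescence after 10 min room-temperature reagent incubation reported viability.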
Of the large screens only hits and unclear results are named; the others gave an inactive call. Unless noted, the call rests on the fitted dose curve; in most records, active means well fitted curve in the direction sought with a large enough effect; inconclusive means small, poorly fitted or top-dose-only effect, or another doubt; inactive means no such curve, though single readings can be large; an effect the other way counts as inactive or inconclusive.

COc1ccc(-c2cnc3c(NC(C)=O)cc(-c4cccc(NS(C)(=O)=O)c4)cn23)cc1OC	DT40 TDP1 CPT 21µM, DT40 TDP1 no CPT 23µM
CCN(C(=O)COC(=O)CN(C)S(=O)(=O)c1ccc(NC(C)=O)cc1)C1CCS(=O)(=O)C1 (stereo unspecified)	none
N#Cc1ccsc1NC(=O)COC(=O)c1cc2ccccc2cc1O	HT1080NT lethal inconclusive, HT1080 IDH1KD tx inconclusive
COc1ccc(-n2nc(C(=O)N3CCN(c4cccc(C)c4C)CC3)c3c4ccccc4n(C)c3c2=O)cc1	none (no result: HT1080NT lethal, IL-1B inflam inh, HT1080 IDH1KD tx)
Cc1ccc(-c2cccc(C3CC=CC4C3C(=O)N(Cc3ccccc3)C4c3ccc(C(F)(F)F)cc3)c2)cc1 (stereo unspecified)	DT40 TDP1 CPT 13µM, DT40 TDP1 no CPT 13µM
CCOC(=O)Cc1cc(=O)n(-c2nc3ccccc3s2)[nH]1	DT40 TDP1 no CPT 18.4µM
Cn1nc(C(C)(C)C)cc1N1C(=O)CCC1(C)C(=O)NC1CCCCC1 (stereo unspecified)	none
Cc1cccc(Cl)c1NC(=O)NCCCN1CCCCC1C (stereo unspecified)	none
COc1ccc(C(C#N)N2CCC(c3ccccc3)=N2)cc1 (stereo unspecified)	DT40 TDP1 CPT inconclusive, DT40 TDP1 no CPT inconclusive, IL-1B inflam inh -90
CCC(C)NC(=O)c1cn(CC)c2cc(N3CCN(C(=O)c4ccco4)CC3)c(F)cc2c1=O (stereo unspecified)	DT40 TDP1 CPT 16µM, DT40 TDP1 no CPT 13µM
CCc1c(C)nc2ncnn2c1N1CCCC(C(=O)NCCc2ccccc2)C1 (stereo unspecified)	DT40 TDP1 CPT inconclusive, DT40 TDP1 no CPT 21µM, HT1080 IDH1KD tx inconclusive
COc1ccc(C(=O)c2sc3nc(-c4ccccc4)ccc3c2N)cc1OC	DT40 TDP1 CPT 16µM, DT40 TDP1 no CPT 13µM
CCOc1ccc(S(=O)(=O)N2CCCC(C(=O)NCc3ccccc3)C2)cc1 (stereo unspecified)	none
COc1ccc(NC(=O)c2cccs2)cc1OC	HT1080NT lethal inconclusive
Cc1cccc(OC(=O)n2c(=S)oc3cc(Cl)ccc32)c1	DT40 TDP1 no CPT inconclusive
CCOc1ccc(NC(=O)CN(C)C(=O)c2ccc3c(c2)S(=O)(=O)N=C2CCCCCN23)cc1OCC	none
O=C(NCc1cccnc1)c1nc(-c2ccccc2)n(-c2ccccc2)n1	DT40 TDP1 CPT inconclusive
S=c1nc(-c2csc3c2CCCC3)[nH][nH]1	DT40 TDP1 CPT 16µM, DT40 TDP1 no CPT 16µM
O=C1[C@H]2CCC=C[C@H]2[C@H](c2cccc(Br)c2)N1Cc1ccccc1	DT40 TDP1 CPT inconclusive, DT40 TDP1 no CPT 13µM
CCC(=O)N1CCN(c2ccccc2NC(=S)NC(=O)c2ccco2)CC1	DT40 TDP1 CPT inconclusive, DT40 TDP1 no CPT inconclusive
Cc1ccc(C(=O)Nc2cccc([N+](=O)[O-])c2)cc1S(=O)(=O)Nc1ccc(NC(=O)c2ccccc2)cc1	DT40 TDP1 CPT 16µM, DT40 TDP1 no CPT 16µM
CCCOC(=O)c1ccc(Nc2c(C(=O)OCC)cnc3c(C)cc(Cl)cc23)cc1	none (no result: HT1080NT lethal, IL-1B inflam inh, HT1080 IDH1KD tx)
O=C(Nc1ccc(C(=O)N2CCCC2)cc1)c1ccccc1	DT40 TDP1 CPT inconclusive, DT40 TDP1 no CPT inconclusive
CC(C)C[C@@H](CN1CCCC1CN1C(=S)NC[C@@H]1Cc1ccc(O)cc1)N1C[C@H](Cc2ccccc2)N(CC2CCCCCC2)C1=S (stereo partly specified)	DT40 TDP1 CPT inconclusive, DT40 TDP1 no CPT 23µM
COc1cc2ccccc2cc1C(=O)Nc1ccc2oc(-c3ccccc3)nc2c1	DT40 TDP1 CPT 16µM, DT40 TDP1 no CPT 16µM (no result: HT1080NT lethal, IL-1B inflam inh, HT1080 IDH1KD tx)
CCC(C)c1ccc(NC(=S)NCCn2cc(Br)cn2)cc1 (stereo unspecified)	DT40 TDP1 CPT 20.6µM, DT40 TDP1 no CPT 14.6µM, IL-1B inflam inh -52.3
CC1CCN(CCOc2cccc(Br)c2)CC1	none
Cc1cccc(CNC(=O)c2c3n(c(C)cc2=O)-c2ccccc2SC(c2ccsc2)C3)n1 (stereo unspecified)	none (no result: HT1080NT lethal, IL-1B inflam inh, HT1080 IDH1KD tx)
COc1ccc(C=NNC(=O)CCCC(=O)NN=Cc2ccc(OC)c(O)c2)cc1O	none
COc1ccc(Br)c(C(=O)OCC(=O)NC2CCCCCC2)c1	DT40 TDP1 CPT inconclusive
CCOc1ccc(-n2cc(-c3ccccc3)c3c(SC(C)C(=O)OC)ncnc32)cc1 (stereo unspecified)	DT40 TDP1 CPT inconclusive, DT40 TDP1 no CPT inconclusive
COc1ccccc1CNC(=O)c1cc(-c2ccccc2)nn1CC1CC(c2cccc([N+](=O)[O-])c2)=NO1 (stereo unspecified)	DT40 TDP1 CPT 10µM, DT40 TDP1 no CPT 15µM

Bioassay records (PubChem)
